# In all, about 4,100 compounds went through this assay and about 1,600 (39%) were called active. Another 25% or so got no clear call; they are omitted. Calls follow the shape of the dose curve; as a rule, active = well fitted inhibition curve with a large enough effect; inconclusive = small, poorly fitted or top-dose-only effect; inactive = no such curve, though single readings can be large or run the other way. The list shows a part of the results. A call without a number means that no potency is given here.
# Assay: qHTS Validation assay for Inhibitors of Plasmodium falciparum Dd2 growth in vitro; also: nearly all actives have a fitted effect of over 70% in size
# Conditions: P. falciparum Dd2 in RBCs, SYBR Green growth, 72 h; series mostly up to 28.7 µM
# Method in brief: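 P. falciparum Dd2-infected red blood cells (2.5% hematocrit, 0.3% parasitemia) grown 72 h at 37 °C under 5% O2 with compounds in a titration, 29 uM to 0.5 nM final. Growth read as SYBR Green-1 fluorescence after ~16 h lysis; artesunate 300 nM as positive control.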
# Potency is read from the fitted curve at half-maximal effect.
row,SMILES,Potency
1,Cc1ccccc1Nc1nc(-c2cccnc2)cs1,9.44 µM (active)
2,O=C1C(c2ccc(C(F)(F)F)cc2)=C(Nc2ccc(Cl)cc2)c2ccccc21,1.5 µM (active)
3,CCCc1noc(-c2ccn3c(CNC(=O)c4cccc(Cl)c4)nnc3c2)n1,inactive
4,COCc1ccc2c(c1)c(OC(C)(C)C(=O)N1CCN(CCO)CC1)nn2Cc1ccccc1,9.44 µM (active)
5,Cc1cc2nc(/C=C/c3nc4cc(C)c(C)cc4[nH]3)[nH]c2cc1C,inactive
6,COc1ccc(CN2CCCC3(CNc4ccccc4[S+](=O)([O-])N3)C2)cc1 (stereo unspecified),inactive
7,Cc1noc(-c2cccs2)c1C(=O)NC(C)c1cccc2ccccc12 (stereo unspecified),0.668 µM (active)
8,CCO[C@H]1OC(C(=O)N2CCN(Cc3ccccc3)CC2)=C[C@@H](C2CCCCC2)[C@@H]1CCCO,inactive
9,Cc1cccc(NC(=O)CN(c2ccc(F)cc2)S(C)(=O)=O)c1,inactive
10,CC(C)N(Cc1nc2ccccc2[nH]1)C(C)C,inactive
11,O=C(c1cc2c(s1)CCCC2)N1CCc2c(nc3cc[nH]n3c2=O)C1,inactive
12,c1ccc(-c2noc(-c3ccn4c(CN5CCN(c6ccccn6)CC5)nnc4c3)n2)cc1,inactive
13,O=C(c1ccc(F)cc1)N1CCn2c(nnc2-c2ccccc2)C1,inactive
14,CCN1CCN(Cc2ccc(NC(=O)c3cc(NC(=O)c4cncc(-c5ccc(C#N)cc5)c4)cc(OC)c3)cc2C(F)(F)F)CC1,0.596 µM (active)
15,CC(=O)c1cccc(NC(=O)[C@H]2O[C@@H]3OC(C)(C)O[C@@H]3[C@H]3OC(C)(C)O[C@H]32)c1,inactive
16,COc1ccc(-c2ccc3ncc(Nc4ccnc(N5CCOCC5)c4)n3n2)cn1,4.85 µM (active)
17,N#Cc1cc(C(=O)c2cc(Br)ccc2O)cn(C2CCCCC2)c1=O,0.668 µM (active)
18,COc1ccc(/C=N/Nc2nc(Nc3ccccc3)nc(N3CCCC3)n2)cc1[N+](=O)[O-],6.68 µM (active)
19,Cc1cccc(CN2CCCC(O)(CNCc3ncccc3C)C2=O)c1 (stereo unspecified),16.8 µM (active)
20,Cc1ccc(-c2noc(CCC(=O)Nc3ccc(C)cn3)n2)cc1,inactive
21,COc1cccc(NC(=S)N2CCN(S(=O)(=O)c3ccc(F)cc3)CC2)c1,2.66 µM (active)
22,CCOc1ccc2c(c1)OC(c1ccc(C)cc1)(C(F)(F)F)NC2=O (stereo unspecified),2.66 µM (active)
23,COc1cccc(CN2CCC3(CC2)OC(=O)N(Cc2ccccc2)C3(C)c2ccccc2)c1 (stereo unspecified),15 µM (active)
24,Oc1ccccc1CN1CCOC[C@H]1c1ncc(-c2ccc(C(F)(F)F)cc2)[nH]1,4.85 µM (active)

row,SMILES,Potency
1,CCOC(=O)c1c(S(=O)(=O)N2CCC(C(=O)Nc3ccc(OCC)cc3)CC2)c(C)n(C)c1C,inactive
2,Cc1ccc(CN2CCc3nc(C(=O)Nc4cccnc4)oc3CC2)cc1,inactive
3,Cc1cc(Cl)ccc1NC(=O)N1C[C@H](c2nc(-c3cccnc3)no2)[C@@H](C)C1,inactive
4,CCN1CCN(C(=O)c2ccc(-c3nnc4ccc(NC(=O)C5CC5)cn34)cc2)CC1,6.68 µM (active)
5,CCOC(=O)c1c(C)[nH]c(C)c1S(=O)(=O)N1CCN(c2cccc(C(F)(F)F)c2)CC1,inactive
6,CNC(=O)N1CCC(C2CCN(C(=O)CCCC(=O)O)C2)CC1 (stereo unspecified),inactive
7,O=C(Cn1ccc2cc(S(=O)(=O)N3CCCCCC3)ccc21)NCCc1ccc(Cl)cc1,inactive
8,O=S(=O)(Nc1cc2nc3ccccc3nc2n1Cc1ccccc1)c1ccc(Cl)cc1,1.19 µM (active)
9,Cc1cccnc1CNC[C@H]1O[C@@H]2C[C@@H](CC(=O)N3CCOCC3)O[C@@H]2[C@@H]1O,inactive
10,CCOc1ccc(NC(=O)c2nnn3cc(C)[nH]c(=O)c23)cc1,10.6 µM (active)
11,Cc1cc(NC(=O)CSc2nc3c(c(=O)n2Cc2ccccc2)SC(C)C3)no1 (stereo unspecified),inactive
12,Cc1ccc(CNC(=O)CN2CCN(Cc3ccc(F)cc3Cl)C2=O)cc1,inactive
13,FC(F)(F)c1cnc(N2CCCN(C(=S)Nc3ccccc3)CC2)c(Cl)c1,4.73 µM (active)
14,Cc1c(Cl)cccc1NC(=O)CCCn1nc(C)c2sc3ccccc3c2c1=O,inactive
15,CCCCOc1ccc(NC2=NC3(CCCCC3)N=C(N)N2)cc1,8.41 µM (active)
16,CC(C)(C)n1nnnc1C(c1cc2cc3c(cc2[nH]c1=O)OCO3)N1CCN(c2ccccc2)CC1 (stereo unspecified),7.5 µM (active)
17,CC(CCc1ccccc1)NCC(O)c1cccc([N+](=O)[O-])c1 (stereo unspecified),0.473 µM (active)
18,COc1ccc(-c2nc3sc(CCNC(=O)c4ccc(C(C)(C)C)cc4)c(C)n3n2)cc1,2.11 µM (active)
19,O=C(NC1CCCN(c2cc(-c3ccccc3)[nH]n2)C1)c1ccccc1 (stereo unspecified),inactive
20,CCN(CC)CCNc1ccnc2cc(Cl)ccc12,0.211 µM (active)
21,COc1cc2c(cc1OC)C(c1ccccc1N)=NCC2,inactive
22,O=C(NCCCn1cccn1)C1Cn2cccc2C(=O)N1Cc1ccccc1 (stereo unspecified),inactive
23,Cc1ccc(S(=O)(=O)N(C)CC2CCOCC2)c(C)c1,inactive
24,COc1ccccc1N1CCN(C(c2cc3ccc(C)cc3[nH]c2=O)c2nnnn2C2CCCC2)CC1 (stereo unspecified),7.5 µM (active)

row,SMILES,Potency
1,OC(CNCC1CCCO1)Cn1c2ccc(Cl)cc2c2cc(Cl)ccc21 (stereo unspecified),1.19 µM (active)
2,Cc1ccc(C(=O)Nc2sc3c(c2C(=O)O)CCCCC3)o1,inactive
3,Cc1ncc(CO)c(/C=N/NC(=O)c2ccc(O)cc2)c1O,inactive
4,Cc1nc(N2CCCC3(CN(C)C(=O)O3)C2)cc(-n2cccn2)n1 (stereo unspecified),inactive
5,CC(C)c1cc(C(=O)Nc2cc(Cl)ccc2O)no1,6.68 µM (active)
6,O=C(O)COc1ccc(-c2nccc3c2C(=O)N(Cc2ccccc2)CC(CNC(=O)c2ccc(F)cc2)O3)cc1 (stereo unspecified),inactive
7,O=C(NCc1ccco1)C1CN(S(=O)(=O)c2ccccc2)CC12CCCCC2 (stereo unspecified),inactive
8,CCOC(=O)c1cnc(-n2nc(C)cc2C)nc1NC1CCCC1,8.41 µM (active)
9,CCn1ncc(N2CCC(NC(=O)COc3ccc(F)cc3)CC2)cc1=O,inactive
10,CCC(=O)Nc1ccc2nnc(-c3ccc(C(=O)Nc4ccc5c(c4)OCCO5)cc3)n2c1,7.5 µM (active)
11,COc1ccc(S(=O)(=O)N2CCN(C(=S)NC3CCCCC3)CC2)cc1,6.68 µM (active)
12,CN1C(=O)[C@H]2CN(Cc3ccc(C#N)cc3)C[C@H]2C1=O,inactive
13,CN1C[C@@H](NC(=O)COc2ccccc2)C[C@H]1c1nc(-c2ccc3c(c2)OCO3)no1,inactive
14,Cc1ccc(CN2COc3ccc4c(-c5ccccc5)cc(=O)oc4c3C2)cc1,0.842 µM (active)
15,CCOC(=O)C1CCN(C(=O)CSc2nc(N)cc(=O)[nH]2)CC1,inactive
16,CC(C(=O)N1CCc2ccccc21)N1CCc2ccccc2C1 (stereo unspecified),inactive
17,Cc1noc2c(NC3CCN(C)CC3)cc(-c3cccc(C(F)(F)F)c3)nc12,13.7 µM (active)
18,COc1cc(O)c(C(CCN2CCCCC2)c2ccc3c(c2)OCO3)c(OC)c1 (stereo unspecified),1.33 µM (active)
19,CC(C)Oc1ccc2c(c1)OC(c1ccccc1)(C(F)(F)F)NC2=O (stereo unspecified),2.66 µM (active)
20,O=C(COC(=O)c1ccc(-n2cnnn2)cc1)c1ccc(Br)cc1,inactive
21,COC(=O)[C@H](Cc1ccc(OC)cc1)NC(=O)[C@H]1CN(C(=O)c2ccc(N(C)C)cc2)CCN1C(=O)C1CCCCC1,0.668 µM (active)
22,CCOC(=O)c1c(CN(C)C)n(-c2ccc(C)cc2)c2cc(Br)c(O)cc12,4.22 µM (active)
23,O=C1NC2(CCN(C(=O)c3ccc(C(F)(F)F)cc3)CC2)COc2ccccc21,8.41 µM (active)
24,COc1ccc(-c2cc3c(=O)n(CCNC(=O)c4ccc(N(C)C)cc4)ccn3n2)cc1,inactive

row,SMILES,Potency
1,O=C(Nc1ncccc1O)c1ccc(NS(=O)(=O)c2ccc3[nH]c(=O)[nH]c3c2)cc1,0.422 µM (active)
2,CCc1ccc(N=C2NC(=O)CC(C(=O)Nc3ccc(OC)cc3)S2)cc1 (stereo unspecified),inactive
3,O=C(COc1ccc2ccccc2c1)Nc1nccs1,inactive
4,CCCC(O)c1nc2ccccc2n1CCCCOc1ccc(OC)cc1 (stereo unspecified),15 µM (active)
5,CCOC(=O)c1ccccc1NC1c2ccccc2C(=O)N1C1CCN(C(=O)OCC)CC1 (stereo unspecified),13.3 µM (active)
6,O=C(N[C@H]1CO[C@H]2[C@@H]1OC[C@@H]2n1cc(-c2ccccc2)nn1)c1ccc(C(F)(F)F)cc1,inactive
7,COc1ccc(-n2nc(C(=O)NCCc3ccc(OC)c(OC)c3)c3c4ccccc4n(C)c3c2=O)cc1Cl,2.99 µM (active)
8,CC(C)c1nc2c(c(-c3ccc(O)cc3)n1)CCN(CC1CCCCC1)CC2,4.73 µM (active)
9,COc1ccc(C(=O)Nc2ccc(-c3nc4ncccc4o3)cc2)cc1,inactive
10,COc1ccc(N2C(N)=NC(N)=NC2(C)C)cc1,inactive
11,CCN(CC)C(=O)Cn1c(=O)n(-c2ccc(Cl)cc2)c(=O)c2c3c(sc21)CCCCC3,inactive
12,COc1cc(Cn2nnc3ccccc32)cc(Br)c1O,inactive
13,Cc1ccc(C)n1-c1nnc(N2CCCC(C(=O)NCc3ccccc3)C2)s1 (stereo unspecified),inactive
14,COC[C@@H]1CN(Cc2ccc(OC)c(C)c2)C[C@H]1C(=O)N(C)C,inactive
15,OC(c1ccc(Cl)cc1)C(CN1CCOCC1)c1ccccc1 (stereo unspecified),2.99 µM (active)
16,COc1cncc(Nc2ncc(-c3c(C)noc3C)c3c2OCC3)c1,inactive
17,CCN1CCN(Cc2ccc(NC(=O)c3ccc(C)c(NC(=O)C4=NN(c5ccccc5)C(=O)C4)c3)cc2C(F)(F)F)CC1,8.41 µM (active)
18,CCn1ncc(Cl)c1C(=O)Nc1ccncc1,inactive
19,COc1ccc(-c2ccc(SCc3ccccn3)nn2)cc1OC,inactive
20,COc1ccc(CN2CC(Oc3ccccc3C(=O)NCc3ccccc3)C2)c(OC)c1,10.6 µM (active)
21,Nc1nc2[nH]cc(CCc3ccc(C(=O)N[C@@H](CCC(=O)O)C(=O)O)cc3)c2c(=O)[nH]1,7.5 µM (active)
22,Cc1cccc(OCC(=O)N2CCC(c3n[nH]c(=O)n3-c3ccccc3)CC2)c1,inactive
23,COc1ccc(NC(=O)c2sc3nc4c(c(-c5ccc(OC)cc5)c3c2N)C(=O)CC(C)(C)C4)cc1,1.88 µM (active)
24,COc1ccc(CNC[C@H]2O[C@H](Cc3cc(-c4ccccc4)on3)CC[C@@H]2O)cc1,3.85 µM (active)

# Reference: PubChem BioAssay AID1347416 (National Center for Advancing Translational Sciences (NCATS), 2020)
